What all share (conditions): Compound concentration 20.0 uM
The target of test [1] is Tyrosine-protein kinase ABL1 (Homo sapiens) (UniProt P00519).
For test [2], the target named is Bromodomain-containing protein 4 (Homo sapiens) (UniProt O60885).
Test [3] addresses Cyclin-dependent kinase 2 (Homo sapiens) (UniProt P24941).
The target of test [4] is Casein kinase I isoform delta (Homo sapiens) (UniProt P48730).
The target of test [5] is Glycogen synthase kinase-3 beta (Homo sapiens) (UniProt P49841).
Chain of Glycogen synthase kinase-3 beta (Homo sapiens) (P49841 whole entry, looked up): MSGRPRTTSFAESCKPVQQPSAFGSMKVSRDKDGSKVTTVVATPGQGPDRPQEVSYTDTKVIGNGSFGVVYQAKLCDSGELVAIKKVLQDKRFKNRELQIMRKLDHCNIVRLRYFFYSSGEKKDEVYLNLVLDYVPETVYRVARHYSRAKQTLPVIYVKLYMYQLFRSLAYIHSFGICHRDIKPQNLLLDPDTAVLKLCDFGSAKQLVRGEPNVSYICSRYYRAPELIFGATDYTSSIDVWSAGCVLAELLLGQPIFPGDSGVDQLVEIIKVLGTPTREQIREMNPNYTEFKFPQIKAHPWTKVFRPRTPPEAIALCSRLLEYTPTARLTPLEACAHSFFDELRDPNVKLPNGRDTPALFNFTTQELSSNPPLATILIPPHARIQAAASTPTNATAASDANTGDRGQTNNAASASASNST
The target of test [6] is Mitogen-activated protein kinase 1 (Homo sapiens) (UniProt P28482).
Chain of Mitogen-activated protein kinase 1 (Homo sapiens) (P28482 whole entry): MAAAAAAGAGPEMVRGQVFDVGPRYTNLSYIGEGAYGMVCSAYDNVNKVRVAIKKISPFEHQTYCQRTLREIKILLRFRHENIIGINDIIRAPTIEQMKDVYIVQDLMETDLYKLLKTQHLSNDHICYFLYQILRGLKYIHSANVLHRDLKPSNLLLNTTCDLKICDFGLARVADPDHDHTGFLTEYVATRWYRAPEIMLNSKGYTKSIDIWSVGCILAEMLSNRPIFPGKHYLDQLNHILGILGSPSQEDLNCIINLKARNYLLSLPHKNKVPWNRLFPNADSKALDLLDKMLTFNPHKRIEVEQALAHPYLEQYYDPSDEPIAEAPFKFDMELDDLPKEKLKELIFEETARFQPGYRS
The target in test [7] is T1, Aurora kinase A (Homo sapiens) (UniProt O14965).
T1 sequence (whole entry): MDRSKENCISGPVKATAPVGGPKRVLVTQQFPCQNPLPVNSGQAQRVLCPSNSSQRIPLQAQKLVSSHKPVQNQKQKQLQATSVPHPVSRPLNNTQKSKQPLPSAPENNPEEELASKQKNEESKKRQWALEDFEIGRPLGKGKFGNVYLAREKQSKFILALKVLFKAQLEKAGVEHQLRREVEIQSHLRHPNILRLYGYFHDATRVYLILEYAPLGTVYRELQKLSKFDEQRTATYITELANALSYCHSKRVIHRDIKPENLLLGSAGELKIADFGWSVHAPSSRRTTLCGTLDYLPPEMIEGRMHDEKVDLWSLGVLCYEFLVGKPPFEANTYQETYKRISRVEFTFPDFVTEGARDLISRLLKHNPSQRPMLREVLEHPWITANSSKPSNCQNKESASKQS

In test [8] the target is T2, Transcription intermediary factor 1-alpha (Homo sapiens) (UniProt O15164).
T2 sequence (whole entry): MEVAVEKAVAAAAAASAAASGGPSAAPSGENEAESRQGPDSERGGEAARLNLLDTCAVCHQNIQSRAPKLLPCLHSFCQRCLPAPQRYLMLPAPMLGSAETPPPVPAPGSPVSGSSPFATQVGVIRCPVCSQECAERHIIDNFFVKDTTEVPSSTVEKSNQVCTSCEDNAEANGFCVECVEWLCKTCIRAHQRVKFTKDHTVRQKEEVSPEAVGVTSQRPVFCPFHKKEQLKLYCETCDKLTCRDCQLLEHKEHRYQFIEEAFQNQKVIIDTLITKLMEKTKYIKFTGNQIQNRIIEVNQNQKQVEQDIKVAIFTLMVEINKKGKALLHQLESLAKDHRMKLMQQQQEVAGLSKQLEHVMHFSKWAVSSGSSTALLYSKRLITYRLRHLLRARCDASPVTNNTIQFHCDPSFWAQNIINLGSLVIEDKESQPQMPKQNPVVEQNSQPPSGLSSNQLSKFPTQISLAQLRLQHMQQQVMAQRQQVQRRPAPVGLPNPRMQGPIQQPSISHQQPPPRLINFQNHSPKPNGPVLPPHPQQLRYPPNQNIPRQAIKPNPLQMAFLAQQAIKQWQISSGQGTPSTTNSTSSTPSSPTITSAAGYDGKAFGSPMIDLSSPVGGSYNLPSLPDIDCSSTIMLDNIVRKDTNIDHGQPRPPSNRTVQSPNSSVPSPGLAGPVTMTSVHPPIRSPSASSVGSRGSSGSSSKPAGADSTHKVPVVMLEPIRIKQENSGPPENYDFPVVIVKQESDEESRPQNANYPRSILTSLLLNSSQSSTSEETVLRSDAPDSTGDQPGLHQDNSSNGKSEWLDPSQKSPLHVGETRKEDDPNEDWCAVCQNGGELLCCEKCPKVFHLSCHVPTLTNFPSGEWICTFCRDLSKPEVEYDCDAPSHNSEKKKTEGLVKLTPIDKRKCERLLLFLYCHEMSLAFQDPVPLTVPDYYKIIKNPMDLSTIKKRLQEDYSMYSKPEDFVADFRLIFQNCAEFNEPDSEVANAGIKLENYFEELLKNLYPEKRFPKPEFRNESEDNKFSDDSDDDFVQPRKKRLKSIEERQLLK

Chain of Tyrosine-protein kinase ABL1 (Homo sapiens) (P00519 whole entry): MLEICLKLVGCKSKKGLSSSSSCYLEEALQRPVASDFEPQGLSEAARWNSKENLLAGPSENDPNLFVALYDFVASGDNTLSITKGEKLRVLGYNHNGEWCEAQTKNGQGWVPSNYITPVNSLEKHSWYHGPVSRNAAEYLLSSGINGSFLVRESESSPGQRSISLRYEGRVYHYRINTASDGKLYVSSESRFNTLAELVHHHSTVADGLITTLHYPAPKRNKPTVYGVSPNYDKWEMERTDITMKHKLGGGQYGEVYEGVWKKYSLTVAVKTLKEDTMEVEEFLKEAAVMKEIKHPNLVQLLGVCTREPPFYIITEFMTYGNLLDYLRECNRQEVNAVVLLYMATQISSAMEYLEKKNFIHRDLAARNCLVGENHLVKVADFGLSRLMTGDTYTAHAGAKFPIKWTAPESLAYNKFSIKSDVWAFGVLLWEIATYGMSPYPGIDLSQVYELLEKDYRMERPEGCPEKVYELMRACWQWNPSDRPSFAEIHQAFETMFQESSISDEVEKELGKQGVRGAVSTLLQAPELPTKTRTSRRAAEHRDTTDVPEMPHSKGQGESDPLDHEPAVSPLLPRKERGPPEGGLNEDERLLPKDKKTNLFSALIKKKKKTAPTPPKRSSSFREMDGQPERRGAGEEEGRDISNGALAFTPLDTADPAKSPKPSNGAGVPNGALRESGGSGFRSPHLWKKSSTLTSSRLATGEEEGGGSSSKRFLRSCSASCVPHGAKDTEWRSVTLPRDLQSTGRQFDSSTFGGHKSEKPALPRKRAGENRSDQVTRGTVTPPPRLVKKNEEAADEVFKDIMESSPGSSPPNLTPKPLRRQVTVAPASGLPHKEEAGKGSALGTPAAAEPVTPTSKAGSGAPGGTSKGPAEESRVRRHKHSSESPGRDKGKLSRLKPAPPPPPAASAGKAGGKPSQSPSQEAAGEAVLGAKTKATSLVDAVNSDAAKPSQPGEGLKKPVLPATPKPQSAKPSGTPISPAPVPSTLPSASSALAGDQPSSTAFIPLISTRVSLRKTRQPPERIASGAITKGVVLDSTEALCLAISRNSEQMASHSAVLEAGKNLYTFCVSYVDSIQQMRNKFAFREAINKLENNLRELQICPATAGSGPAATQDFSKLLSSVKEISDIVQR
Chain of Casein kinase I isoform delta (Homo sapiens) (P48730 whole entry, looked up, canonical isoform): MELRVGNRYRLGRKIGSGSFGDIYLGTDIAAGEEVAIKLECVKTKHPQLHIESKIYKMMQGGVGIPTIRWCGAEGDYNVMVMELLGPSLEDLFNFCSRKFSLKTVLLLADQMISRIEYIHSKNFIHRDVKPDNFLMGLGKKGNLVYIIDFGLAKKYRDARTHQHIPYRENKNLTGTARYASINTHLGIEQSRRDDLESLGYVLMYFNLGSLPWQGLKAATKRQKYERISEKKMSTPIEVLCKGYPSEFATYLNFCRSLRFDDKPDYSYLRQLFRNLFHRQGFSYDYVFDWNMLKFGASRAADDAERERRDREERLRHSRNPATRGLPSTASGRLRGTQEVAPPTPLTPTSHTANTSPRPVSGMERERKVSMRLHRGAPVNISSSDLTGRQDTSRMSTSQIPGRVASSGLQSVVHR

For the compound `O=C(c1cc(Cc2n[nH]c(=O)c3ccccc23)ccc1F)N1CC(CNC2CC2)C1`, the ΔTm is 0.54 °C in test [1]; -1.65 °C in test [2]; 0.08 °C in test [3]; -0.14 °C in test [4]; -0.61 °C in test [5]; 0.06 °C in test [6]. The thermal shift (ΔTm) in test [7] is -2.47 °C; in test [8], 0.44 °C.
For `Cc1ncsc1-c1ccc(CNC(=O)[C@@H]2C[C@@H](O)CN2C(=O)[C@@H](NC(=O)COCCOCCOCCNC(=O)C[C@@H]2N=C(c3ccc(Cl)cc3)c3c(sc(C)c3C)-n3c(C)nnc32)C(C)(C)C)cc1`, the shift in melting temperature (ΔTm) was 0.3 °C in test [1]; 10 °C in test [2]; -1.76 °C in test [3]; 0.94 °C in test [4]; 0 °C in test [5]; 0 °C in test [6]. The ΔTm in test [7] and in test [8] was 0 °C in each case.
As to `COC1CCN(C(=O)c2cc(Cc3n[nH]c(=O)c4ccccc34)ccc2F)CC1`, the ΔTm in test [1] is 0.56 °C; in test [2] it was -2.02 °C; in test [3] it was 0.16 °C; in test [4] it was -0.31 °C; in test [5] it was 0.09 °C; in test [6], 0.51 °C. Further, the ΔTm in test [7] is -2.39 °C; in test [8], -0.67 °C.
For `C[C@H]1CO[C@@H]2Cn3cc(C(=O)NCc4ccc(F)cc4F)c(=O)c(O)c3C(=O)N12`, the thermal shift (ΔTm) in test [1] is 0.13 °C; in test [2], -2.15 °C; in test [3], 0.09 °C; in test [4], -0.04 °C; in test [5], -0.88 °C; in test [6], 0.4 °C. Moreover, the shift in melting temperature (ΔTm) in test [7] is -0.95 °C; in test [8], 0.47 °C.
With `O=C(O)Cc1ccc(Cc2cc(-c3cccc(Cl)c3)nc(C(F)(F)F)c2)cc1`, the ΔTm in test [1] is 0.68 °C; in test [2], -4.37 °C; in test [3], 1.64 °C; in test [4], -0.18 °C; in test [5], -1.53 °C; in test [6], 0.39 °C. The ΔTm was -2.1 °C in test [7] and -0.93 °C in test [8].
`c1ccc(Cn2c(-c3ccc(OC[C@H](C4CCNCC4)n4c(-c5ccccc5)nc5ccccc54)cc3)nc3ccccc32)cc1`: the ΔTm in test [1] was -1.84 °C; in test [2], -6.29 °C; in test [3], -1.5 °C; in test [4], -0.34 °C; in test [5], -3.92 °C; in test [6], 0 °C. The ΔTm in test [7] was 0 °C; in test [8] it was -1.18 °C.
For the compound `CCCc1nc(C)c2c(C)nc3ccc(OC)nc3n12`, the ΔTm in test [1] was 1.04 °C; in test [2], -3.02 °C; in test [3], -0.07 °C; in test [4], 2.7 °C; in test [5] it was 1.39 °C; in test [6] it was 0.58 °C. Also, the ΔTm in test [7] was -1.87 °C; in test [8] it was 0.69 °C.
Regarding `CCn1c(=O)c(C)cn(Cc2nnc(-c3ccc(F)c(OC)c3F)s2)c1=O`, the ΔTm in test [1] was 0.22 °C; in test [2] it was -0.83 °C; in test [3], 0.23 °C; in test [4], 0.22 °C; in test [5], 0 °C; in test [6] it was -4.56 °C. Moreover, the values for the shift in melting temperature (ΔTm) in test [7] and in test [8] were -2.75 °C and -0.83 °C, respectively.
As to `CC(=O)C(=Cc1cc(O)c(O)c([N+](=O)[O-])c1)C(C)=O`, the ΔTm in test [1] is 0.06 °C; in test [2] it was 0.74 °C; in test [3] it was 0.04 °C; in test [4], -0.82 °C; in test [5] it was -0.72 °C; in test [6], 0.27 °C. The thermal shift (ΔTm) was determined as 0.07 °C in test [7] and 0.21 °C in test [8].
Regarding `CN(C)CC(c1ccc(O)cc1)C1(O)CCCCC1` (stereo unspecified), the ΔTm is 0.19 °C in test [1]; -2.16 °C in test [2]; 0.04 °C in test [3]; -0.35 °C in test [4]; -1.41 °C in test [5]; 0.1 °C in test [6]. Also, the shift in melting temperature (ΔTm) is -1.27 °C in test [7] and 0.3 °C in test [8].
On to `CCCSc1nc(N[C@@H]2C[C@H]2c2ccc(F)c(F)c2)c2nnn([C@@H]3C[C@H](OCCO)[C@@H](O)[C@H]3O)c2n1`, for which the ΔTm was 0.97 °C in test [1]; -3.15 °C in test [2]; -0.32 °C in test [3]; -0.02 °C in test [4]; -1.82 °C in test [5]; 0.5 °C in test [6]. Also, the thermal shift (ΔTm) in test [7] was -2.27 °C; in test [8], 0.03 °C.
For `CNC(=O)O[C@H]1COc2ccc(N3CCN(C4COC4)CC3)cc2[C@@H]1NC(=O)c1ccc(F)cc1`, the ΔTm in test [1] was 0.28 °C; in test [2], -1.16 °C; in test [3], -0.66 °C; in test [4], 0.03 °C; in test [5], -0.56 °C; in test [6], -1.19 °C. Besides, the thermal shift (ΔTm) in test [7] is -1.61 °C; in test [8], -0.51 °C.
Regarding `O=C1c2ccccc2C(=O)c2oc(-c3ccc(F)cc3)nc21`, the ΔTm is 0.01 °C in test [1]; -1.84 °C in test [2]; -0.07 °C in test [3]; -0.12 °C in test [4]; -0.33 °C in test [5]; 0.17 °C in test [6]. Also, the ΔTm was -2.4 °C in test [7] and -0.61 °C in test [8].
On to `COCc1nc(C(F)(F)F)[nH]c1-c1cc(C(=O)N2CC(c3ccc(C#N)cc3)C2)c(C)cc1C`, for which the shift in melting temperature (ΔTm) is 0.13 °C in test [1]; -3.21 °C in test [2]; -0.08 °C in test [3]; -0.27 °C in test [4]; -1.21 °C in test [5]; 0.07 °C in test [6]. For the same compound, the shift in melting temperature (ΔTm) in test [7] is -2.54 °C; in test [8], -1.79 °C.
Turning to `NS(=O)(=O)c1cc(-c2nnn[nH]2)c(NCc2cccs2)cc1Cl`, the shift in melting temperature (ΔTm) in test [1] was 0.69 °C; in test [2] it was -1.05 °C; in test [3] it was 1.03 °C; in test [4] it was 0.19 °C; in test [5], 1.34 °C; in test [6] it was 0.84 °C. Further, the thermal shift (ΔTm) was -1.94 °C in test [7] and 0 °C in test [8].
Consider `CCN(c1cc(C#CCN2CCOCC2)cc(C(=O)NCc2c(C)cc(C)[nH]c2=O)c1C)[C@H]1CC[C@H](N(C)CCOC)CC1`, for which the ΔTm in test [1] is 0.47 °C; in test [2], -1.47 °C; in test [3] it was 0.53 °C; in test [4] it was 0.46 °C; in test [5] it was -0.17 °C; in test [6], 0.04 °C. In addition, the thermal shift (ΔTm) was -0.54 °C in test [7] and -0.98 °C in test [8].
Consider `Cc1[nH]c2c(N3CCCCC3)c(-c3ccccc3)nn2c(=O)c1-c1ccc(O)cc1`, for which the thermal shift (ΔTm) in test [1] was -0.07 °C; in test [2], 0.61 °C; in test [3], 0.64 °C; in test [4], -0.07 °C; in test [5], -1.39 °C; in test [6], 0.65 °C. The thermal shift (ΔTm) in test [7] is -0.41 °C; in test [8] it was -0.15 °C.
Take `N[C@@H](CCCCB(O)O)C(=O)O`: the shift in melting temperature (ΔTm) is 0.06 °C in test [1]; 1.28 °C in test [2]; 0.26 °C in test [3]; -0.26 °C in test [4]; -0.55 °C in test [5]; 0.18 °C in test [6]. In addition, the ΔTm in test [7] is -0.4 °C; in test [8], -0.41 °C.
As to `COc1cc(C(C)C)c2c(c1)S(=O)(=O)N(COc1cc(=O)n3cccc(OCCN4CCCCC4)c3n1)C2=O`, the shift in melting temperature (ΔTm) in test [1] is 0.26 °C; in test [2], -2.34 °C; in test [3] it was -0.17 °C; in test [4], 0.5 °C; in test [5], 0.26 °C; in test [6], -0.23 °C. Besides, the shift in melting temperature (ΔTm) was 2.88 °C in test [7] and -1.28 °C in test [8].
As for `CCCCCCNC(=O)n1cc(F)c(=O)[nH]c1=O`, the ΔTm in test [1] is 0.09 °C; in test [2], -1.76 °C; in test [3], -0.24 °C; in test [4], -0.3 °C; in test [5] it was -0.82 °C; in test [6], 0.03 °C. The ΔTm was -1.98 °C in test [7] and 0.05 °C in test [8].
Turning to `CCOc1ccc2nc(-c3cccc(OCC(=O)NC(C)C)c3)nc(Nc3ccc(-c4cn[nH]c4)cc3)c2c1`, the ΔTm in test [1] was 0.09 °C; in test [2] it was -0.68 °C; in test [3] it was 0.3 °C; in test [4], -1.4 °C; in test [5], -0.35 °C; in test [6] it was -2.16 °C. The ΔTm in test [7] and in test [8] was 0 °C throughout.
As to `C[C@@H](COCCC(=O)N1CCN(c2ncc(C(F)(F)F)cn2)CC1)Nc1cn[nH]c(=O)c1C(F)(F)F`, the ΔTm in test [1] is 0.66 °C; in test [2] it was -3.06 °C; in test [3], -0.01 °C; in test [4] it was -0.13 °C; in test [5], 0 °C; in test [6], 0.21 °C. For the same compound, the ΔTm is -2.44 °C in test [7] and -0.58 °C in test [8].

Usually ΔTm stands for the shift of the melting midpoint relative to a reference.

For the origin of these results see ChEMBL document CHEMBL5724796, “Tm Shift (DSF) assay results for EUbOPEN Chemogenomics Library” (2024).
